Data taken from PubChem BioAssay (NCI).
This is part of a sample that, as a whole, favours compounds with a hit. Of some 79,000 tested, about 15% had one in any assay. Active and inactive are the calls of the source. Rule as the data show it: active = growth inhibition above about 70%; inactive = the rest.

Experiments:
[1] = NCI Yeast Anticancer Drug Screen. Data for the wt1 strain (AID 149);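 also: 0% = growth of vehicle-treated wt1 cultures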; conditions: S. cerevisiae wt1 strain (SPY 50644) growth inhibition, active compounds read high
Summary of the method: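 Measured: growth of wt1 yeast under compound versus vehicle treatment, reported as inhibition.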

[2] = NCI Yeast Anticancer Drug Screen. Data for the rad50EPP+ strain (AID 151);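 also: 0% = growth of vehicle-treated control cultures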; conditions: S. cerevisiae rad50 mutant strain, active compounds read high
Summary of the method: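 In this screen, rad50EPP+ yeast were exposed to compounds. Growth inhibition was scored against vehicle-treated controls.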

[3] = NCI Yeast Anticancer Drug Screen. Data for the mgt1 strain (AID 153); conditions: S. cerevisiae mgt1 mutant growth inhibition, active compounds read high
Summary of the method: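 mgt1 strain exposed; growth vs vehicle control recorded as inhibition.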

[4] = NCI Yeast Anticancer Drug Screen. Data for the rad50 strain (AID 155);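 also: 0% = growth of vehicle-only cultures of the same strain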; conditions: S. cerevisiae rad50 strain growth inhibition, active compounds read high
Summary of the method: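 Growth of the mutant yeast was measured after compound exposure and referenced to vehicle-treated cultures.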

[5] = NCI Yeast Anticancer Drug Screen. Data for the mec2-1 strain (AID 157); conditions: S. cerevisiae mec2-1 strain, active compounds read high
Summary of the method: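 Vehicle-treated cultures served as reference for growth inhibition of compound-exposed mec2-1 yeast.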

[6] = NCI Yeast Anticancer Drug Screen. Data for the rad14 strain (AID 159);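 also: 0% = growth of vehicle-treated control cultures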; conditions: S. cerevisiae rad14 strain growth inhibition, active compounds read high
Summary of the method: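 Here, inhibition of yeast growth was measured after compound exposure, using a strain with a genetic defect in DNA damage repair and vehicle-treated cultures as the reference.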

[7] = NCI Yeast Anticancer Drug Screen. Data for the sgs1 mgt1 strain (AID 161);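 also: 0% = growth of cultures given vehicle only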; conditions: S. cerevisiae sgs1 mgt1 strain, active compounds read high
Summary of the method: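 Genetically altered yeast, compound exposure, growth inhibition relative to vehicle.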

[8] = NCI Yeast Anticancer Drug Screen. Data for the CLN2oe strain (AID 163);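 also: 0% = growth of vehicle-only control cultures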; conditions: S. cerevisiae CLN2oe strain, active compounds read high
Summary of the method: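 Inhibition relative to vehicle-treated yeast is reported. Cells: strain with genetic alteration in cell-cycle control, grown with compound.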

[9] = NCI Yeast Anticancer Drug Screen. Data for the cln2 rad14 strain (AID 165);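 also: 0% = growth equal to vehicle treated cultures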; conditions: S. cerevisiae cln2 rad14 strain, active compounds read high
Summary of the method: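 Each compound was tested on cln2 rad14 yeast. Inhibition of growth was calculated against vehicle-exposed controls.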

[10] = NCI Yeast Anticancer Drug Screen. Data for the bub3 strain (AID 167); conditions: S. cerevisiae bub3 mutant strain, active compounds read high
Summary of the method: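 Whole-cell yeast assay. The mutant strain was incubated with compounds, and growth inhibition was determined by comparison with vehicle-treated cells.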

[11] = NCI Yeast Anticancer Drug Screen. Data for the wt2 strain (AID 169);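 also: 0% = growth of vehicle-treated yeast cultures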; conditions: S. cerevisiae wt2 strain growth inhibition, active compounds read high
Summary of the method: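 Inhibition of yeast growth was determined after compound treatment, normalised to controls receiving only vehicle.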

[12] = NCI Yeast Anticancer Drug Screen. Data for the mlh1 strain (AID 171);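 also: 0% = growth of vehicle-treated control cultures of the same strain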; conditions: S. cerevisiae mlh1 strain growth inhibition, active compounds read high
Summary of the method: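 Vehicle-normalised growth inhibition of a repair- or checkpoint-altered yeast strain following compound treatment.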

[13] = NCI Yeast Anticancer Drug Screen. Data for the sgs1 strain (AID 173);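 also: 0% = growth of vehicle-only control cultures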; conditions: S. cerevisiae sgs1 mutant, active compounds read high
Summary of the method: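 Screen format: yeast with repair or checkpoint alterations, compound exposure, growth read relative to vehicle.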

[14] = NCI Yeast Anticancer Drug Screen. Data for the mlh1 rad18 strain (AID 175); conditions: S. cerevisiae mlh1 rad18 strain growth inhibition, active compounds read high
Summary of the method: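 Vehicle-treated cultures served as the reference for growth inhibition in a yeast strain carrying DNA damage repair alterations exposed to each compound.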

[15] = NCI Yeast Anticancer Drug Screen. Data for the rad18 strain (AID 177); conditions: S. cerevisiae rad18 mutant growth inhibition, active compounds read high
Summary of the method: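 Test articles were incubated with altered yeast defective in DNA damage repair. Results are given as inhibition of growth versus vehicle.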

[16] = at 5.0 µM (retest, dose inferred, filed as 0.5)
[17] = at 50.0 µM (retest, dose inferred, filed as 5.0)

Measured: growth inhibition

O=C1OC(c2ccc(Cl)cc2)Sc2ccccc21 (stereo not drawn)
inactive: [1]; at 1.2 µM 1% | [1]; at 3.7 µM 6% | [1]; at 11.0 µM 17% | [2]; at 1.2 µM 11% | [2]; at 3.7 µM 28% | [2]; at 11.0 µM 45% | [2]; at 33.0 µM 61% | [2]; at 100.0 µM 58% | [3]; at 1.2 µM 6% | [3]; at 3.7 µM 8% | [3]; at 11.0 µM 17% | [4]; at 1.2 µM 7% | [4]; at 3.7 µM 13% | [4]; [16] 5% | [4]; at 11.0 µM 62% | [5]; at 1.2 µM 9% | [5]; at 3.7 µM 17% | [5]; [16] -7% | [5]; at 11.0 µM 33% | [5]; [17] 35% | [6]; at 1.2 µM 7% | [6]; at 3.7 µM 11% | [6]; at 11.0 µM 25% | [7]; [16] 4% | [7]; [17] 52% | [8]; at 1.2 µM 9% | [8]; at 3.7 µM 13% | [8]; at 11.0 µM 27% | [9]; [16] -61% | [9]; [17] -14% | [9]; at 50.0 µM -26.9% | [10]; at 1.2 µM 11% | [10]; at 3.7 µM 15% | [10]; [16] 7% | [10]; at 11.0 µM 29% | [10]; [17] 46% | [11]; at 1.2 µM 6% | [11]; at 3.7 µM 6% | [11]; at 11.0 µM 31% | [12]; at 1.2 µM 6% | [12]; at 3.7 µM 12% | [12]; at 11.0 µM 27% | [13]; at 1.2 µM 2% | [13]; at 3.7 µM 11% | [13]; at 11.0 µM 37% | [14]; [16] 16% | [15]; at 1.2 µM 6% | [15]; at 3.7 µM 15% | [15]; at 11.0 µM 68%
active: [1]; at 33.0 µM 88% | [1]; at 100.0 µM 98% | [3]; at 33.0 µM 97% | [3]; at 100.0 µM 94% | [4]; at 33.0 µM 95% | [4]; [17] 88% | [4]; at 50.0 µM 83.8% | [4]; at 100.0 µM 92% | [5]; at 33.0 µM 96% | [5]; at 50.0 µM 86.5% | [5]; at 100.0 µM 98% | [6]; at 33.0 µM 98% | [6]; at 100.0 µM 98% | [7]; at 50.0 µM 85% | [8]; at 33.0 µM 97% | [8]; at 100.0 µM 97% | [10]; at 33.0 µM 96% | [10]; at 50.0 µM 93.9% | [10]; at 100.0 µM 97% | [11]; at 33.0 µM 84% | [11]; at 100.0 µM 98% | [12]; at 33.0 µM 97% | [12]; at 100.0 µM 98% | [13]; at 33.0 µM 96% | [13]; at 100.0 µM 97% | [14]; [17] 86% | [14]; at 50.0 µM 95% | [15]; at 33.0 µM 96% | [15]; at 100.0 µM 94%
